Our source for the Potency and outcome values is PubChem BioAssay (Tox21).

Assay [1] is described as follows: qHTS assay to identify small molecule agonists of the estrogen receptor alpha (ER-alpha) signaling pathway in the presence of an antagonist - cell viability counter screen (AID 1259386). Note: series mostly up to about 92 µM; nearly all actives have a fitted effect of over 30% in size. The gist of the method: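 Read-out: CellTiter-Fluor fluorescence after 1hr reagent incubation, measured in the same wells as the luciferase readout. VM7Luc4E2 cells were exposed to 15 compound concentrations with 10.0nM ICI-182,780 for 22hr at 37C.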

Assay [2] has as its target Progesterone receptor (Homo sapiens) (UniProt P06401). The experiment in a line: qHTS assay to identify small molecule agonists of the progesterone receptor (PR) signaling pathway (AID 1346784; calls by dose curve; note: nearly all actives have a fitted effect of over 30% in size). The gist of the method: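 PR-UAS-bla HEK 293T cells carrying a UAS-driven beta-lactamase reporter were seeded in medium with 2% charcoal-stripped FBS, preincubated 6 hr at 37C, then exposed to compounds in DMSO for 16 hr; agonism was read by LiveBLAzer B/G FRET fluorescence.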
In general terms: In qHTS, concentration-response curves come from the screen itself.

Assay [3] shares this target. Description: qHTS assay to identify small molecule antagonists of the progesterone receptor (PR) signaling pathway (AID 1346795; active = well fitted inhibition curve with a large enough effect in the signal ratio in the repeat runs, not every such curve was filed as active; the % refers to the signal ratio; note: potency is the fitted concentration of half-maximal effect). A digest of the protocol: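 PR-UAS-bla HEK293T cells carrying a UAS-driven beta-lactamase reporter were plated in medium with 2% charcoal-stripped FBS and rested 6 hr at 37C. Compounds were added with 1 nM R5020 (final) for 16 hr, then FRET substrate loaded 2 hr at room temperature.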

Assay [4] in a line: qHTS assay to identify small molecule antagonists of the progesterone receptor (PR) signaling pathway - cell viability counter screen (AID 1346798). Note: series mostly up to about 92 µM; nearly all actives have a fitted effect of over 50% in size. The gist of the method:
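PR-UAS-bla HEK293T cells in medium with 2% charcoal-stripped FBS were treated with compounds plus R5020 for 16 hr at 37C. Cell viability was then read by CellTiter-Glo luminescence after 30 min at room temperature in the same wells.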

A short description of assay [5]: qHTS assay to identify small molecule antagonists of the TGF-beta/Smad signaling pathway - cell viability counter screen (AID 1346824). Note: nearly all actives have a fitted effect of over 50% in size. A digest of the protocol:
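Cytotoxicity counter-screen run in the same wells as the beta-lactamase Smad reporter read: CellTiter-Glo luminescence after 30 min at room temperature. HEK 293T SBE-bla cells had 5 hr compound exposure at 37 C with TGF-beta1 (0.25 ng/mL stock).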

The nature of assay [6]: qHTS assay to identify small molecule agonists of the TGF-beta/Smad signaling pathway (AID 1346859; active = well fitted activation curve with a large enough effect in the signal ratio in the repeat runs, not every such curve was filed as active; the % refers to the signal ratio; note: series mostly up to about 77 µM). A digest of the protocol: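 HEK 293T cells stably carrying a beta-lactamase reporter driven by the Smad binding element were seeded overnight, exposed to DMSO-dissolved compounds for 5 hr at 37 C, 5% CO2, then loaded with FRET substrate for 2 hr at room temperature.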
The target of assay [7] is Thyrotropin-releasing hormone receptor (Homo sapiens) (UniProt P34981). Description: qHTS assay to identify small molecule agonists of the thyrotropin-releasing hormone receptor (TRHR) signaling pathway (AID 1346891; calls by dose curve; note: series mostly up to about 58 µM). A digest of the protocol:
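TRHR-expressing HEK293 cells were plated 18 h at 37 °C/5% CO2, loaded with calcium dye 2 h at 37 °C, then given compound in DMSO; fluorescence was read kinetically for 3 min at 1 s intervals.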

A short description of assay [8]: Human pregnane X receptor (PXR) small molecule agonists, qHTS cell viability counter screen (AID 1346977). Note: nearly all actives have a fitted effect of over 50% in size. Note: potency is the fitted concentration of half-maximal effect. A digest of the protocol:
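PXR-Luc HepG2 cells in medium with 5% charcoal-stripped FBS were pre-incubated 5hr, then exposed to compounds for 24hr at 37C. Viability was read in the same wells by CellTiter-Fluor fluorescence, reagent added after 23hr with a 1hr incubation.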

Assay [9] in a line: Caspase-3/7 induction in HepG2 cells by small molecules, qHTS assay (AID 1346978). Note: nearly all actives have a fitted effect of over 15% in size. Note: potency is the fitted concentration of half-maximal effect. The gist of the method: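 Caspase-3/7 induction was measured by Caspase-Glo 3/7 luminescence (30 min, room temperature) after a 17 hr compound exposure of wild-type HepG2 cells seeded at 2,000 per well and pre-incubated 5 hr.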
A short description of assay [10]: Caspase-3/7 induction in CHO-K1 cells by small molecules, qHTS cell viability counter screen (AID 1346979). Note: nearly all actives have a fitted effect of over 35% in size. Note: potency is the fitted concentration of half-maximal effect. A digest of the protocol: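 Wild-type CHO-K1 cells were seeded at 1,500 per well, rested 5hr at 37 C, then exposed to compounds in DMSO. After 16hr, CellTiter-Fluor reagent was added and fluorescence read 1hr later as the viability measure.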
A short description of assay [11]: Caspase-3/7 induction in CHO-K1 cells by small molecules, qHTS assay (AID 1346980). Note: nearly all actives have a fitted effect of over 15% in size. The gist of the method: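 Luminescent Caspase-Glo 3/7 read (30min, room temperature) quantified apoptosis induction. Cells were wild-type CHO-K1, treated with compound for 17hr at 37 C and 5% CO2.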
Assay [12] can be described thus: Caspase-3/7 induction in HepG2 cells by small molecules, qHTS cell viability counter screen (AID 1346981). Note: series mostly up to about 92 µM; nearly all actives have a fitted effect of over 30% in size. A digest of the protocol: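 Fluorescence read-out of live-cell protease activity (CellTiter-Fluor) after 1 hr with reagent. This was measured in the same wells as the caspase-3/7 luminescence, on HepG2 cells exposed to DMSO-dissolved compounds for 16 hr at 37 C.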

Assay [13] has as its target Cytochrome P450 2D6 (Homo sapiens) (UniProt P10635). Description: Cytochrome P450 Family 2 Subfamily D Member 6 (CYP2D6) small molecule antagonists: luciferase reporter qHTS assay (AID 1671196). Note: nearly all actives have a fitted effect of over 50% in size. Note: potency is the fitted concentration of half-maximal effect. The gist of the method: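 Luminogenic proluciferin substrate, CYP2D6 enzyme; 10 min RT preincubation with compound, NADPH regeneration system added, 1 h RT. Stop/detection reagent, 20 min RT, luminescence read (RLU). Signal proportional to CYP activity.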
For orientation: In a reporter assay the amount or activity of a reporter protein is the signal.

A short description of assay [14]: qHTS assay to identify small molecule agonists of the progesterone receptor (PR) signaling pathway - cell viability counter screen (AID 1346799; calls by dose curve; note: nearly all actives have a fitted effect of over 45% in size). The gist of the method: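 PR-UAS-bla HEK293T cells, 3,000 per well in medium with 2% charcoal-stripped FBS, were preincubated 6 hr at 37C, then exposed to compounds for 16 hr; viability was read as CellTiter-Glo luminescence after 30 min at room temperature.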

Assay [15] deals with Nuclear receptor subfamily 1 group I member 2 (Homo sapiens) (UniProt O75469). The experiment in a line: Human pregnane X receptor (PXR) small molecule agonists, qHTS assay (AID 1346982). Note: nearly all actives have a fitted effect of over 35% in size. Note: potency is the fitted concentration of half-maximal effect. The gist of the method:
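HepG2 PXR-Luc reporter line, 5% charcoal-stripped FBS; 5 hr pre-incubation, compound (DMSO) 24 hr at 37 C/5% CO2; ONE-Glo 30 min RT; luminescence read-out.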

A short description of assay [16]: qHTS assay to identify small molecule agonists of the TGF-beta/Smad signaling pathway - cell viability counter screen (AID 1346829). Note: top concentration of the series differs between compounds; nearly all actives have a fitted effect of over 45% in size. A digest of the protocol: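 SBE-bla HEK 293T cells plated overnight, compound exposure 5 hr at 37 C. Viability read in the same wells by CellTiter-Glo luminescence after 30 min at room temperature, following the beta-lactamase read.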

Assay [17] addresses Thyrotropin-releasing hormone receptor (Homo sapiens) (UniProt P34981). The experiment in a line: qHTS assay to identify small molecule antagonists of the thyrotropin-releasing hormone receptor (TRHR) signaling pathway (AID 1346877; active = well fitted inhibition curve with a large enough effect in the repeat runs, not every such curve was filed as active; note: series mostly up to about 51 µM). A digest of the protocol:
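HEK293/TRHR cells, 18 h, 37 °C; Ca2+ dye 2 h; cpd 5 min RT; TRH 1 nM final; fluorescence read 3 min, 1 s intervals; 15 concs, triplicate.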

The structures appear in SMILES notation. Several values for one entry are separate records, joined by “and”; a condition that tells them apart may be missing. Identical values can stand only once. Results filed as inconclusive are left out. More than one record can exist for a structure, and the calls need not agree. Activity calls are given as the source filed them. Unless noted, calls come from the whole dose curve; as a rule, active = well fitted curve in the direction sought with a large enough effect in the repeat runs; inconclusive = weak or mixed curves; inactive = no such curve, though single readings can be large; an effect the other way counts as inactive or inconclusive.

Sequence of Cytochrome P450 2D6 (Homo sapiens) (P10635 whole entry, looked up): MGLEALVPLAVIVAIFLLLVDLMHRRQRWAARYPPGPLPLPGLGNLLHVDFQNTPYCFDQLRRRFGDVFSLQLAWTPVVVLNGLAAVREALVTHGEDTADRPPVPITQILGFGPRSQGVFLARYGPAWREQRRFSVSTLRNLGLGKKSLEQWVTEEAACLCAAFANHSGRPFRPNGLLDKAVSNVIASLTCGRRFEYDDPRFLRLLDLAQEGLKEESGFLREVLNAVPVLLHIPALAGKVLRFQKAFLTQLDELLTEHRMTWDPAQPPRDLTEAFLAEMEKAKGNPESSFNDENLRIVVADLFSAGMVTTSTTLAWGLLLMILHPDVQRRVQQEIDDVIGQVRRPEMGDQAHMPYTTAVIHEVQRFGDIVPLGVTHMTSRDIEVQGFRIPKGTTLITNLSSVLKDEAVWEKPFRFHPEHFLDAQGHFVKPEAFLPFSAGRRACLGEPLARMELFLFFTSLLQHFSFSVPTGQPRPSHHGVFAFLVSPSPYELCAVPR
Sequence of Progesterone receptor (Homo sapiens) (P06401 whole entry, looked up): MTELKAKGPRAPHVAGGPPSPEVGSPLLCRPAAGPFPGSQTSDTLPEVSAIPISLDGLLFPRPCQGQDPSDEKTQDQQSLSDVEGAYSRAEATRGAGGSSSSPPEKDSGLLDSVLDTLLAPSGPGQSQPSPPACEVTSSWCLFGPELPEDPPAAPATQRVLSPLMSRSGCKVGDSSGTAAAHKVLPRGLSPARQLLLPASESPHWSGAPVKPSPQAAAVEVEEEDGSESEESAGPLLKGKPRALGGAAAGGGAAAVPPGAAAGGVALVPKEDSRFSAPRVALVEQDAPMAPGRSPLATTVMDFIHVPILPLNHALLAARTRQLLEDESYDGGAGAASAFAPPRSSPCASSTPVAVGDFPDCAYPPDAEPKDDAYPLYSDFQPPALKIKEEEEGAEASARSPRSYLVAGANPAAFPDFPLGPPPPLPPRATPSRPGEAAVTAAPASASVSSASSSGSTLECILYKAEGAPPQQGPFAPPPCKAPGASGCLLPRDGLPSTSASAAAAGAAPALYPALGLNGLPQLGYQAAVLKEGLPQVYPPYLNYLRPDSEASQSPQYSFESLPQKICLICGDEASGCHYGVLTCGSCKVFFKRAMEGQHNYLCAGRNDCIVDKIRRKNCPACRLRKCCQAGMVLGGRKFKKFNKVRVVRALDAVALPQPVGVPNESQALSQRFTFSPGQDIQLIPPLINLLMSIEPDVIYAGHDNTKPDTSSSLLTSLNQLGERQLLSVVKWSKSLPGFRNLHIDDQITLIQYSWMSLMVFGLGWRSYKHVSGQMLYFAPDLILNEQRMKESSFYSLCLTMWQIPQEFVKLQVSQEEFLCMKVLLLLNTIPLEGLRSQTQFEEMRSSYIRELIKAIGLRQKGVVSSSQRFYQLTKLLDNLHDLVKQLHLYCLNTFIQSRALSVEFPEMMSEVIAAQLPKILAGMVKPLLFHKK
Sequence of Nuclear receptor subfamily 1 group I member 2 (Homo sapiens) (O75469 whole entry, looked up): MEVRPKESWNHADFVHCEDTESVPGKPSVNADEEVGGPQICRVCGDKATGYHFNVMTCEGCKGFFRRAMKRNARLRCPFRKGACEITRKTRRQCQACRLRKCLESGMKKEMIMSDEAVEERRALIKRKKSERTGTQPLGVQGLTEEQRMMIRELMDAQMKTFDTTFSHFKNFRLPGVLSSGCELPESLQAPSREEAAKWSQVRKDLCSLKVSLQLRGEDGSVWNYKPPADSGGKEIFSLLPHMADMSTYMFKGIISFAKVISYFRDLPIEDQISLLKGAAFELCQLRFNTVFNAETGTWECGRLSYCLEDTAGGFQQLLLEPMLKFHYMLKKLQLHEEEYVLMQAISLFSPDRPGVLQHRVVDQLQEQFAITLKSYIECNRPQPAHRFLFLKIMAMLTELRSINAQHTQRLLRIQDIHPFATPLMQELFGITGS
Sequence of Thyrotropin-releasing hormone receptor (Homo sapiens) (P34981 whole entry, looked up): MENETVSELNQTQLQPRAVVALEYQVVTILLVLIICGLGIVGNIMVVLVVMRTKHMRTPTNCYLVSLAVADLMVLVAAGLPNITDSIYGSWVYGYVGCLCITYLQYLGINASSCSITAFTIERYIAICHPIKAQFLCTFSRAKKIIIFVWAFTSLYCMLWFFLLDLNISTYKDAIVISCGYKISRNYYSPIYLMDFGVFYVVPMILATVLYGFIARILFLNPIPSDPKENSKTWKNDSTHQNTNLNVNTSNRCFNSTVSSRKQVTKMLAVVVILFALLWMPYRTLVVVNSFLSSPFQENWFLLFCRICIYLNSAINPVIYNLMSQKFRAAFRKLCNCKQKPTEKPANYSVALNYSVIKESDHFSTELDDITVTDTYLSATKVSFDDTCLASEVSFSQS

Regarding `C=CC(=O)OCCC(=O)O`, the Potency entry in assay [1], in assay [2], in [3], in assay [8], in assay [9] and in assay [10] was “inactive” each time. Moreover, the Potency entry in assay [12] was “inactive”. The compound was called inactive in assay [4], in assay [5], in [6], in assay [7] and in assay [11]. Further, the Potency in assay [13] was 23.2 µM (active) and inactive.

Take `O=C1c2ccccc2CCc2ccccc21`: the Potency entry in assay [1], in assay [2], in [8], in assay [10], in [12] and in assay [13] was “inactive” throughout. Further, the Potency in [3] is 27.9 µM (active); in assay [15], 55.6 µM (active) and inactive. Further, the compound was classed as inactive in assay [4], in [14], in assay [5], in assay [6], in [7] and in [11].

Consider `NCCCCCCN`, for which the Potency result in assay [1], in [2], in assay [3], in assay [8], in [12] and in assay [15] was “inactive” in each case. The result in [4], in assay [5], in assay [16], in assay [6], in [7] and in [11] was inactive. Moreover, the Potency was 2.75 µM (active) and 19.3 µM (active) in [10]; 32 µM (active) and 35.6 µM (active) in assay [13].

In the case of `C=C(C)C(=O)OCC(C)C`, the Potency entry in assay [1], in assay [2], in [3], in assay [12] and in assay [13] was “inactive” each time. For the same compound, the outcome in assay [4], in assay [5], in assay [6], in assay [7] and in [11] was inactive. Besides, the Potency in assay [8] was 39.8 µM (active) and inactive; in [9], 55.2 µM (active) and inactive; in [10], 12.4 µM (active) and inactive.

As for `CCCCCCCC=O`, the Potency entry in assay [1], in assay [2], in assay [3], in assay [8], in [10] and in assay [12] was “inactive” each time. Besides, the Potency result in [15] and in [13] was “inactive” in each case. The compound was called inactive in [4], in [14], in [5], in [16], in [6] and in assay [17]. In addition, the result in assay [7] and in assay [11] was inactive.
